p53null 32C tox – kills p53 null cells at the permissive temperature; 55,000 tested, 0.62% active; Potency, µM (doses to about 46.1 µM), without a hit: at the top dose activity change, negative = cytotoxicity, usual class: cytotoxic; H1299-neo p53 null cells, ATP luminescence, 24 h, 32C;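 further: potency means the concentration at half of the fitted maximal effect; 0% = DMSO only and -100% = full killing by 100 µM tamoxifen; nearly all actives have a fitted effect of over 55% in size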
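H1299-neo, 600 cells/well; overnight 37C; cpd up to 46 uM, 24 h at 32C; ATPlite luminescence after 20 min RT; normalized to DMSO (0%) and tamoxifen 100 uM (100% kill); Hill-fit AC50.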
mTORC1 inh – inhibitors of mTORC1 signaling in Tsc2-/- p53-/- MEF cells; Tsc2-/- p53-/- MEF, phospho-rpS6 immunofluorescence/PI, 24 h; Potency, µM (titrated, usually from 38.3 µM), without a hit: at the highest dose activity change, negative = inhibition, most hits filed as inhibitors; 44,000 tested, 0.78% active; AID 493208;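 further: potency means the concentration at half of the fitted maximal effect; plate controls were DMSO for no effect and rapamycin for full effect; nearly all actives have a fitted effect of over 50% in size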
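Immunofluorescence of rpS6 phosphorylation in Tsc2-/-, p53-/- MEFs after 24 h compound exposure, normalized to propidium iodide signal. Activity is expressed as % positive cells, thresholded with 7.5 nM rapamycin.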
p53null 39C tox – p53 null cell cytotoxicity, nonpermissive temperature; H1299 p53-null (neo) cells, 39C, ATPlite viability, 24 h; Potency, µM (doses to about 46.1 µM), inactives show at the top dose activity, negative = cell killing, usual class: cytotoxic; 55,000 tested, 0.97% active;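 further: potency means the concentration at half of the fitted maximal effect; 0% = DMSO only and -100% = full killing by 100 µM tamoxifen; nearly all actives have a fitted effect of over 50% in size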
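Luminescent ATP signal reported cell survival after H1299 lines (neo, p53 null; or p53 A138V) received up to 46 uM compound and 24 hr incubation at 39C.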
SKOV3 invasion – inhibitors of ovarian cancer cell adhesion and invasion in omental model; 46,000 tested, 0.1% active; SKOV3ip1-GFP adhesion/invasion on 3D omental model, fluorescence; Potency, µM (series often up to 45.8 µM), for the others: at the highest dose activity change, negative = inhibition, usual class: inhibitors;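 further: potency means the concentration at half of the fitted maximal effect; plate controls were DMSO wells for no effect and tomatine positive control wells for full effect; nearly all actives have a fitted effect of over 65% in size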
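Adhesion/invasion was scored as fixed GFP-labeled SKOV3ip1 cell counts (488/509 nm), normalized to DMSO and tomatine controls. Cancer cells in serum-free medium, with four compound doses (0.36-46 umol/L), sat 2 hr at RT then 16 hr at 37 C on a 48 hr fibroblast/mesothelial/ECM culture.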
S16 F2sN tox – toxic to S16 Pmp22-F2sN Schwann cells; S16 Pmp22-F2sN Schwann cells viability, CellTiter-Glo, 24 h; Potency, µM (doses to about 57.5 µM), for inactives: top-dose activity change, negative = cytotoxicity, actives largely listed as cytotoxic; 43,000 tested, 0.48% active; AID 1508642; further: potency means the concentration at half of the fitted maximal effect; on the % scale 0 is the no-effect control and ±100 the full control effect; nearly all actives have a fitted effect of over 65% in size
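Rat S16 Schwann reporter line, 24 h treatment with library compounds delivered at 23 nL per well. Cell viability by CellTiter-Glo luminescence.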
PMP22 txn prim – modulators of PMP22 gene transcription in S16 Schwann cells. S16 Pmp22-F2sN Schwann cells (luciferase reporters placed in the Pmp22 gene), FLuc/NLuc coincidence luminescence, 24 h. Potency, µM (doses to about 57.5 µM), inactives show top-dose activity change, negative = inhibition, hits mostly inhibitors. 43,000 tested, 2% active; active means clear falling dose curves in both reporters; inconclusive means both reporters move, but less clearly or upward; inactive means either reporter flat; the % is the NLuc reporter signal; further: potency means the concentration at half of the fitted maximal effect; on the % scale 0 is the no-effect control and ±100 the full control effect
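S16(c9) Schwann cells with FLuc/NLuc coincidence reporter in the Pmp22 3' UTR; compounds pin-transferred, 24 h at 37C. Dual-luciferase read: FLuc first, then NLuc after Stop&Glo, each 10 min at room temperature.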
NLuc sat counter – counter-screen for PMP22 expression modulators: NanoLuc inhibition, saturating substrate | shares compounds with PMP22 txn prim | Secreted NLuc enzyme (filtered S16 cell medium), Nano-Glo luminescence | Potency, µM (highest dose often 57.5 µM), for the others: top-dose activity change, negative = inhibition, hits mostly inhibitors | 690 tested, 4% active; further: potency means the concentration at half of the fitted maximal effect; on the % scale 0 is the no-effect control and ±100 the full control effect
NLuc Km counter – counter-screen for PMP22 expression modulators: NanoLuc inhibition at Km; 690 tested, 5% active; secreted NLuc enzyme, coelenterazine luminescence, Km conditions; Potency, µM (titrated, usually from 57.5 µM), without a hit: top-dose activity change, negative = inhibition, usual class: inhibitors; AID 1508639; shares compounds with PMP22 txn prim; further: potency means the concentration at half of the fitted maximal effect; on the % scale 0 is the no-effect control and ±100 the full control effect
FLuc ctr PMP22 – firefly luciferase enzyme inhibition artifact for PMP22 screen; purified P. pyralis FLuc, luminescence, 10 min; shares compounds with PMP22 txn prim; AID 1508640; 690 tested, under 10 active; Potency, µM (series often up to 57.5 µM), without a hit: at the top dose activity, negative = inhibition, usual class: inhibitors; further: % of control where 0% means no effect
Target sequence (P08659 whole entry, looked up): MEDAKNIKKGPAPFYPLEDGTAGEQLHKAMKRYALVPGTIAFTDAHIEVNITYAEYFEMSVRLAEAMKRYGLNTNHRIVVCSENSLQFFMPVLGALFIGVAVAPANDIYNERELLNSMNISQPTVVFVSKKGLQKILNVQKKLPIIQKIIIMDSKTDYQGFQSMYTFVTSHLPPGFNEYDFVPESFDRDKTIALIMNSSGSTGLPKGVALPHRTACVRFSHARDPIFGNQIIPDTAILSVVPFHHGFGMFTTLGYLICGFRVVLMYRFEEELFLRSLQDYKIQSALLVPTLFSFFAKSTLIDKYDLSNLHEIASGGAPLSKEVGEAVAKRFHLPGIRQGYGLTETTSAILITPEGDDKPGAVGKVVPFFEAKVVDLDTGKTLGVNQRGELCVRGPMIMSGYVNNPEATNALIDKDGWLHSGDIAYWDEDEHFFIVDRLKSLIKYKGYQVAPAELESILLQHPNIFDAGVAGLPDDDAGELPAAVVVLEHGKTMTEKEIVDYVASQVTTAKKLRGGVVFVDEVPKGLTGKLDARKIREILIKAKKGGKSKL
S16 F2sN tox cnf – S16 Schwann cell cytotoxicity, confirmatory; shares compounds with PMP22 txn prim; S16 Schwann cells viability, CellTiter-Glo ATP luminescence, 24 h; Potency, µM (titrated, usually from 57.5 µM), inactives show top-dose activity change, negative = viability loss, hits mostly cytotoxic; 690 tested, 7% active; AID 1508641; further: potency means the concentration at half of the fitted maximal effect; on the % scale 0 is the no-effect control and ±100 the full control effect
PMP22 txn conf – confirmation of modulators of PMP22 gene transcription in S16 cells. shares compounds with PMP22 txn prim. S16 Schwann cells Pmp22-F2sN, dual luciferase, 24 h. Potency, µM (highest dose often 57.5 µM), without a hit: at the top dose activity change, negative = inhibition, most hits filed as inhibitors. 690 tested, 22% active. AID 1508646; active means clear falling dose curves in both reporters; inconclusive means both reporters move, but less clearly or upward; inactive means either reporter flat; the % is the FLuc reporter signal; further: potency means the concentration at half of the fitted maximal effect
PMP22 prot conf – confirmation of modulators of rat PMP22 protein expression | AID 1508647 | Potency, µM (series often up to 27.9 µM), for inactives: at the top dose activity change, negative = inhibition, most hits filed as inhibitors | 95 tested, under 10 active | shares compounds with PMP22 txn prim | S16 Schwann cells Pmp22-HiBiT, luminescence, 48 h
Target sequence (P25094 whole entry, looked up): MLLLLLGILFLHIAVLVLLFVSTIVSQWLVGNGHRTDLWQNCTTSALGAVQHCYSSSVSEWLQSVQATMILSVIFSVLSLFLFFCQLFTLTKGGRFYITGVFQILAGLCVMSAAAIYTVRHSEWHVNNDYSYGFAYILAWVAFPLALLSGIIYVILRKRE
* = called active by the depositor; i = inactive; ? = inconclusive; . = no result shown. The list is not random: actives were taken first. Their share in the collection is about 3.1%. Unless noted, the call rests on the fitted dose curve; in most records, active means well fitted curve in the direction sought with a large enough effect; inconclusive means small, poorly fitted or top-dose-only effect, or another doubt; inactive means no such curve, though single readings can be large; an effect the other way counts as inactive or inconclusive.

SMILES | p53null 32C tox | mTORC1 inh | p53null 39C tox | SKOV3 invasion | S16 F2sN tox | PMP22 txn prim | NLuc sat counter | NLuc Km counter | FLuc ctr PMP22 | S16 F2sN tox cnf | PMP22 txn conf | others
CCCCn1c(=N)n(CCOc2ccccc2OC)c2ccccc21 | -9% | 12µM* | ? | ? | ? | 20µM* | -10% | 1% | -10% | ? | ?
Cn1c(=O)c2c(nc(NCc3ccccc3)n2Cc2ccc(Cl)c(Cl)c2)n(C)c1=O | ? | -12% | -15% | -3% | -24% | 14µM* | -9% | ? | -2% | -25% | ?
CCOC(=O)c1cnc2c(Cl)cccc2c1NCCN1CCOCC1 | -15% | 0% | 19% | -9% | 6% | -17% | . | . | . | . | .
Cn1nnnc1SCCCNCc1ccccc1OCc1ccccc1Cl | -5% | ? | -10% | -36% | ? | 13µM* | -1% | ? | 1% | -27% | ?
Cc1ccc(NC(=O)Cn2c(=O)n(Cc3ccc4c(c3)OCO4)c(=O)c3ccc(C(=O)NC4CCCCC4)cc32)c(C)c1 | 10% | -9% | 27% | 36% | 4% | 8.4µM* | -1% | -3% | 1% | -25% | ?
COc1ccc(N2CCN(S(=O)(=O)CCNC(=O)Cc3ccc(-c4ccccc4)cc3)CC2)cc1 | -2% | -6% | -1% | i | 11% | 10µM* | -9% | 2% | -18% | -18% | -12%
CC(CNC(=O)CCCn1c(=O)c2cccn2c2ccc(F)cc21)c1ccccc1 (stereo unspecified) | 9% | 5% | 5% | 0% | -14% | 19µM* | ? | -7% | 5% | -1% | ?
O=C(NCCc1ccc(Cl)cc1)c1ccc(Cn2c(=O)[nH]c3ccccc3c2=O)cc1 | 15% | -19% | 4% | i | -23% | 3.2µM* | -3% | -2% | -9% | -30% | ?
Cc1cccc(N2CCN(C(=O)C3CCN(S(=O)(=O)c4ccc5c(c4)oc(=O)n5C)CC3)CC2)c1C | 5% | 0% | 4% | i | -15% | 20µM* | -5% | 3% | 2% | -15% | -28%
Cc1cc(OCCn2c(C3CC(=O)N(Cc4ccc(F)cc4)C3)nc3ccccc32)ccc1Cl (stereo unspecified) | -11% | 2% | -4% | ? | -2% | ? | . | . | . | . | .
CC(C)(C)C(=O)Oc1ccc2c(c1)nc(NC(=O)c1cccc([N+](=O)[O-])c1)n2CCCO | . | . | . | 8% | . | . | . | . | . | . | .
Clc1ccc(C2(c3ccc(-c4cn[nH]c4)cc3)CCNCC2)cc1 | . | . | . | -13% | . | . | . | . | . | . | .
COc1ccc(Cl)cc1NC(=O)CSC1=Nc2ccccc2C2=NC(CCC(=O)NCc3ccco3)C(=O)N12 (stereo unspecified) | 17% | -7% | 0% | 3% | ? | 20µM* | ? | ? | -7% | -18% | ?
CCc1ccccc1NC(=O)Cn1nnc(C(=O)NCc2cccs2)c1N | 17% | -3% | 6% | ? | -16% | ? | -7% | 2% | -7% | -8% | ?
COc1ccc(Nc2nc3c(S(=O)(=O)c4ccccc4)nnn3c3ccc(Cl)cc23)cc1 | ? | -9% | -25% | 1% | ? | 8.9µM* | 0% | 5% | 1% | ? | 14µM* | PMP22 prot conf=?
Cc1ccc(NC(=O)c2oc3ccc4c(c3c2C)C(=O)CC(C)(C)O4)c(C)c1 | -16% | 6% | -6% | -15% | 16% | -6% | . | . | . | . | .
CCN(CC)CCn1c2c(c(SCC(=O)Nc3cccc(C(F)(F)F)c3)nc1=O)CCC2 | -8% | 0% | -4% | -7% | -16% | 16µM* | -10% | 0% | -1% | -8% | ?
CCOc1ccc(CCNC(=O)CCCn2nc(C)c3sc4ccccc4c3c2=O)cc1OCC | ? | 0% | -23% | i | 5% | ? | . | . | . | . | .
O=C(c1c2c(nc3ccccc13)C(=O)N(C1CCCCC1)C2)N1CCN(c2ccc(F)cc2)CC1 | -2% | -5% | -20% | 8% | 4% | 10µM* | -14% | 7% | -8% | -6% | -36%
Cc1cnc(Nc2cccc(CN3CCOCC3)c2)nc1Nc1cccc(S(=O)(=O)NC(C)(C)C)c1 | . | . | . | -28% | . | . | . | . | . | . | .
Clc1ccc(-c2nnn3c2nc(NCc2ccc4c(c2)OCO4)c2ccccc23)cc1 | 0% | -7% | -13% | 18% | 9% | ? | . | . | . | . | .
CCc1cccc(NS(=O)(=O)c2ccc3c(c2)CC(C)N3C(=O)C2CC2)c1 (stereo unspecified) | 42% | -7% | -3% | 9% | ? | ? | . | . | . | . | .
O=C(Nc1nc2ccccc2n1CCOc1ccccc1Cl)c1ccccc1 | -12% | -4% | -19% | -8% | 8% | ? | . | . | . | . | .
Cn1cc(C2=C(c3c4n(c5ccccc35)CCC(CN)C4)C(=O)NC2=O)c2ccccc21 (stereo unspecified) | . | . | . | -22% | . | . | . | . | . | . | .
CCOc1ccc(CCNC(=O)c2c(C)oc3ncn(CC(C)C)c(=O)c23)cc1 | -5% | 5% | -29% | 11% | 2% | 20µM* | ? | 2% | ? | 2% | -32%
